This is a sample that favours compounds with a hit; in the whole collection about 19% have one here.
VP16 counter – counter-screen for ROR gamma inhibitors: Gal4-VP16 reporter; Drosophila S2 Gal4-VP16 UAS-luciferase, luminescence, 20 h; Potency, µM (series often up to 53.6 µM), without a hit: at the highest dose activity, negative = inhibition, usual class: inhibitors; 3.5% of 310,000 active;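 note: Gal4-VP16 expression switched on by copper sulfate through the metallothionein promoter; nearly all actives have a fitted effect of over 50% in size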
TDP1 cell CPT – growth inhibition of DT40 Tdp1-/-;hTDP1 cells with camptothecin (screen for TDP1 inhibitors) | chicken DT40 Tdp1-/-;hTDP1 cells + 20 nM CPT, ATP luminescence, 48 h | Potency, µM (titrated, usually from 46.2 µM), without a hit: at the top dose activity change, negative = growth inhibition, hits mostly inhibitors | 12% of 420,000 active; note: nearly all actives have a fitted effect of over 55% in size
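Cell growth measured by CellTiter-Glo luminescence after a minimum 48 h, 37 C compound exposure with 20 nM CPT in Tdp1-knockout DT40 cells stably expressing hTDP1, seeded 400/well; qHTS titration format.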
TDP1 block – inhibitors of human tyrosyl-DNA phosphodiesterase TDP1. 0.28% of 350,000 active. Q9NUW8. recombinant TDP1, AlphaScreen DNA substrate cleavage. Potency, µM (doses to about 130 µM), inactives show at the top dose activity change, negative = inhibition, most hits filed as inhibitors; note: nearly all actives have a fitted effect of over 40% in size
Target sequence (Q9NUW8 whole entry, looked up): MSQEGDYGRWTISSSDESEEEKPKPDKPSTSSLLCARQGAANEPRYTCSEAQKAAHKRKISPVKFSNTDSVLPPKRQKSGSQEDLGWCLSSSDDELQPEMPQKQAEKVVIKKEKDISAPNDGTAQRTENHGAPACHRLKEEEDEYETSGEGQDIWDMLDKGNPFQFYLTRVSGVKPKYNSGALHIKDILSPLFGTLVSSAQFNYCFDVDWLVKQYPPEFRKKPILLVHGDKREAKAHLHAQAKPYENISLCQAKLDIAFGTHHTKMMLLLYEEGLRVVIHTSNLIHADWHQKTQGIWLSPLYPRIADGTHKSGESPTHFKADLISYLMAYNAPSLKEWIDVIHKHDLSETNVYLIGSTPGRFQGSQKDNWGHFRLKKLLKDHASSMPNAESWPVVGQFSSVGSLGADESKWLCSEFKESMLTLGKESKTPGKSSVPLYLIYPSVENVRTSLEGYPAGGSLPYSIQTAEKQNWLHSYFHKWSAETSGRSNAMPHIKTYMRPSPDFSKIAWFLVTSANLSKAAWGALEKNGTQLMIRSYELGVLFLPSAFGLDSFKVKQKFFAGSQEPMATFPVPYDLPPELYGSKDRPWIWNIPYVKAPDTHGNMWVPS
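Recombinant E. coli-expressed Tdp1 (1 nM) preincubated with compound 15 min at RT, then 5'-biotin/3'-phosphotyrosine-FITC DNA substrate (15 nM) added for 5 min. AlphaScreen beads (10 ug/ml) added, 10 min RT; tyrosine-FITC cleavage read as signal loss.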
TDP1 cell noCPT – qHTS for Inhibitors of human tyrosyl-DNA phosphodiesterase 1 (TDP1): qHTS in cells in absence of CPT | DT40 Tdp1-/- hTDP1 cells, no CPT, ATP luminescence, 48 h | Potency, µM (titrated, usually from 46.2 µM), for inactives: at the highest dose activity change, negative = growth inhibition, most hits filed as inhibitors | 15% of 420,000 active | AID 686978, 2013; note: nearly all actives have a fitted effect of over 55% in size
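Growth of hTDP1-complemented DT40 Tdp1-knockout cells is measured by ATP luminescence after at least 48 hr compound exposure at 37 °C, with DMSO substituting for the 20 nM CPT used in the parallel screen.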
RORg inh – ROR gamma (mouse) transcription inhibition | Drosophila S2 Gal4-RORgamma UAS-luciferase reporter, 20 h | 5.4% of 310,000 active | Potency, µM (top dose mostly 53.6 µM), for inactives: at the highest dose activity change, negative = inhibition, usual class: inhibitors; note: nearly all actives have a fitted effect of over 60% in size
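Luciferase reporter read in Schneider cells carrying Gal4-RORγ (mouse) and UAS-Photinus luciferase; cells given compound 1 h before 700 uM copper sulfate induction, then incubated 20 h at ambient temperature.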
* hit, by the source's call; ? = inconclusive; / = no result given; ! = a repeat was not active; [ ] = remark or other dose. Calls come from the whole dose curve; as a rule, active = well fitted curve in the direction sought with a large enough effect; inconclusive = small, poorly fitted or top-dose-only effect, or another doubt; inactive = no such curve, though single readings can be large; an effect the other way counts as inactive or inconclusive. % is set by controls: 0 for no effect and ±100 for the full control effect; potency is the fitted concentration of half-maximal effect.

SMILES	VP16 counter	TDP1 cell CPT	TDP1 block	TDP1 cell noCPT	RORg inh
CCCCn1c(=O)c(CCC(=O)OCC(=O)NC(=O)NCCC(C)C)nc2ccccc21	0%	-14%	0%	?	40%
COc1ccc(NC(=O)CSc2nc3ccncc3[nH]2)c(OC)c1	-6%	23µM*	5%	9.2µM*	-10%
O=C1CC(/C=C/c2ccccn2)=Nc2ccccc2N1	26%	?	5%	15µM*	6%
COc1ccccc1CNS(=O)(=O)c1ccc(-c2cnc(C3CC3)o2)cc1	?	0.92µM*!	2%	0.58µM*	?
COc1ccc(Cl)cc1NC(=S)NCCO	-6%	32%	-4%	-11%	4%
CC(C)c1ccc(C(=O)OCC(=O)NC2CCCC2)cc1	4%	-28%	/	?	45%
OC(CN1C2=NCCCN2c2ccccc21)c1ccc(Cl)cc1 (configuration not stated)	-9%	?	5%	18µM*	-1%
CCn1cc(CNC(=O)c2cc(-c3ccc(C)cc3)nc3ccc(Br)cc23)c(C)n1	/	6.5µM*	-4%	13µM*	/
CC(=O)Nc1ccc(Nc2nc3ccccc3n3cnnc23)cc1	11%	-8%	/	-6%	-5%
[O-]/C(=C(\C(=S)Nc1cccc2ccccc12)[n+]1ccccc1)c1ccc(OC(F)F)cc1	-5%	?	3%	21µM*	-41%
Cc1nn(-c2nnc(C)c(=O)[nH]2)c(C)c1SCC(=O)Nc1ccc(F)cc1	10%	-1%	5%	-4%	?
CCNc1nc(NCC)nc(N(C#N)C(C)C)n1	13%	8%	/	6%	1%
Cc1cccc(NC(=S)N/N=C/c2ccc3c(c2)OCO3)c1	-15%	?	1%	?	-5%
C=CCNc1ncnc2c1ncn2C1OC(CO)C(O)C1O (configuration not stated)	-10%	18µM*	5%	21µM*	4%[10 µM]
COc1ccccc1-c1cc(C(=O)N2CCN(S(=O)(=O)c3ccc(C)cc3)CC2)[nH]n1	-2%	23µM*	/	?	19%
C[N+]1(CC(=O)Nc2ccc(F)cc2)CCN(C(=O)c2ccco2)CC1	-7%	-19%	4%	-4%	0%
COc1ccccc1N(CN1C(=O)c2ccccc2C1=O)C(=O)c1cccc(C)c1	-2%	21µM*	3%	?	-24%
Cc1cc(=O)oc2cc(OC(C)C(=O)NC3CCN(Cc4ccccc4)CC3)ccc12 (configuration not stated)	3%	-5%	4%	-6%	-6%
CCCc1cc(=O)[nH]c(SCC(=O)NC2CC2)n1	/	8%	0%	-2%	/
CCN(CCCc1ccccc1)CCCc1ccccc1	-9%	10µM*!	5%	23µM*!	11%
CN(C)S(=O)(=O)c1ccc2oc(SCC(=O)c3c(N)n(C4CC4)c(=O)[nH]c3=O)nc2c1	/	-8%	-1%	4.1µM*	/
CCCCC1(CC(=O)OCC)SCCN1C(N)=O (configuration not stated)	/	1%	/	-14%	/
Cc1nc(NC(=O)COC(=O)c2cc3c(s2)CCC(C)C3)c(Cl)cc1Cl (configuration not stated)	2%	10%	-3%	-4%	-13%
O=C(c1cc2ccccc2cc1O)N1CCCC1	3%	10%	/	-17%	3%
CCOc1ccccc1NC(=O)CSc1ncc(S(=O)(=O)c2ccc(C)c(C)c2)c(N)n1	/	?	1%	23µM*	/
SMILES	VP16 counter	TDP1 cell CPT	TDP1 block	TDP1 cell noCPT	RORg inh
Cc1ccc(NC(=O)C(OC(=O)c2ccc(NC(N)=O)cc2)c2ccccc2)cc1Cl (configuration not stated)	-20%	?	3%	?	-1%
COCCNc1nnc(SCC(=O)c2c[nH]c3ccccc23)s1	35µM*	-24%	0%	?	?
CSC(=S)NCc1cccnc1	27%	2.9µM*	-1%	3.3µM*	-7%
O=C(c1ccccc1F)N1CCN(Cc2ccc3c(c2)OCO3)CC1	2%	11%	/	-25%	-2%
O=C(O)/C(=C/c1ccco1)c1ccccc1	-10%	/	-11%	/	-15%
COC(=O)C1=C(O)/C(=C\c2cc(C)n(-c3ccccc3C)c2C)N=C1C	?	29µM*	7%	?	?
CC[C@@]12C(=O)N(c3ccc(OC)cc3)C(=O)N1[C@H](c1ccc(Cl)cc1)[C@@H]1C(=O)N(C3CCCCC3)C(=O)[C@@H]12	?	21µM*	/	?	-2%
Cc1cc2ccccc2c[n+]1C1CCCCC1	/	1.4µM*	/	0.71µM*	/
O=C(O)CC[C@H](NC(=O)c1ccccc1C(=O)O)C(=O)O	/	/	6%[56.1 µM]	/	/
COc1ccc(Cc2nc3ccc(C(=O)N4CCCC4)cc3o2)cc1OC	?	?	2%	21µM*	?
O=C(CCl)Nc1cccc(S(=O)(=O)N2CCCCCC2)c1	?	4.1µM*	11%	5.2µM*	35µM*
CC(=O)OCC(=O)C1(O)CCC2C3CC(C)C4=CC(=O)C=CC4(C)C3(F)C(O)CC21C (configuration not stated)	/	-11%	/	-17%	/
Cc1nn(C)c2c1c(-c1ccccc1)cc(=O)n2Cc1ccccc1C#N	/	23µM*	-2%	?	/
C=Cc1ccc(Cn2c(C(=O)O)c(CNCc3ccc(F)cc3)c3ccc(C)cc32)cc1	/	21µM*	8%	23µM*	/
CC(=O)N(Cc1cc2ccc(C)c(C)c2n2nnnc12)C1CCCC1	2%	/	6%	/	-7%[10 µM]
Cc1ccccc1C1CC(c2cccs2)Nc2nnnn21 (configuration not stated)	3%	-7%	5%	6.5µM*	11%
O=C(Nc1ccc(-c2nc3ccccc3[nH]2)cc1)c1ccccc1NS(=O)(=O)c1ccc(F)cc1	11%	-4%	4%	-26%	31%
O=C(C1CC1)N1CCN(c2nc3c(Cl)cccc3s2)CC1	/	21µM*	-3%	21µM*	/

Compound activity from PubChem.
